The source of these data is PubChem BioAssay (EPA / NIEHS).

Read-out in assay [1]: Interleukin-6 (IL6), IL6 (gene 3569)
In words: BSK_CASM3C_IL6: BioMAP Diversity Plus: CASM3C Assay for Interleukin-6 (IL6) Biomarker Activity for (AID 2283040). The following applies: primary human coronary artery smooth muscle cells; actives raise or lower the signal.

Read-out in assay [2]: Tissue plasminogen activator (tPA), PLAT (gene 5327)
Briefly: BSK_BE3C_tPA: BioMAP Diversity Plus: BE3C Assay for Tissue plasminogen activator (tPA) Biomarker Activity (AID 2283041).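 As to outcome: tPA level quantified by ELISA one day after compound addition.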 The note with it: primary human bronchial epithelial cells; actives raise or lower the signal. A digest of the protocol:
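Primary human lung bronchial epithelial cultures receive test chemical; after 24 h, tPA is quantified by ELISA, and gain or loss of signal is fitted bidirectionally relative to DMSO baseline.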

Read-out in assay [3]: Interleukin-8 (IL8), CXCL8 (gene 3576)
In words: BSK_CASM3C_IL8: BioMAP Diversity Plus: CASM3C Assay for Interleukin-8 (IL8) Biomarker Activity (AID 2283042).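 Also: IL-8 protein level quantified by ELISA.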 The following applies: primary human coronary artery smooth muscle cells; actives raise or lower the signal.

Read-out in assay [4]: Human Leukocyte Antigen - DR isotype (HLADR), HLA-DRA (gene 3122)
In words: BSK_CASM3C_HLADR: BioMAP Diversity Plus: CASM3C Assay for Human Leukocyte Antigen - DR isotype (HLADR) Biomarker Activity (AID 2283043).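 Also: cell-surface HLA-DR protein level quantified by ELISA.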 The note with it: primary human coronary artery smooth muscle cells; actives raise or lower the signal.

Read-out in assay [5]: Macrophage colony-stimulating factor (MCSF), CSF1 (gene 1435)
Briefly: BSK_CASM3C_MCSF: BioMAP Diversity Plus: CASM3C Assay for Macrophage colony-stimulating factor (MCSF) Biomarker Activity (AID 2283044).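 Also: M-CSF protein amount quantified by ELISA after 24 h exposure.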 The note with it: primary human coronary artery smooth muscle cells; actives raise or lower the signal.

Read-out in assay [6]: Low-density lipoprotein receptor (LDLR), LDLR (gene 3949)
In words: BSK_CASM3C_LDLR: BioMAP Diversity Plus: CASM3C Assay for Low-density lipoprotein receptor (LDLR) Biomarker Activity (AID 2283045).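 Also: LDLR protein level on the cell surface quantified by ELISA.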 The note with it: primary human coronary artery smooth muscle cells; actives raise or lower the signal.

Read-out in assay [7]: Monocyte Chemoattractant Protein-1 (MCP1), CCL2 (gene 6347)
Briefly: BSK_CASM3C_MCP1: BioMAP Diversity Plus: CASM3C Assay for Monocyte Chemoattractant Protein-1 (MCP1) Biomarker Activity (AID 2283046).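 Also: MCP-1 level quantified by ELISA 24 h after dosing.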 The note with it: primary human coronary artery smooth muscle cells; actives raise or lower the signal.

Assay [8] is described as follows: BSK_CASM3C_Proliferation: Cell Proliferation Assessment in the BioMAP Diversity Plus: CASM3C Assay (AID 2283047).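 Also: sulforhodamine B total protein stain as relative cell number at 560 nm; sub-confluent cells exposed 48 h before staining; fitted both ways against DMSO so gain or loss of cell number.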 The following applies: primary human coronary artery smooth muscle cells.
Read-out in assay [9]: Monokine induced gamma interferon (MIG), CXCL9 (gene 4283)
Briefly: BSK_CASM3C_MIG: BioMAP Diversity Plus: CASM3C Assay for Monokine induced gamma interferon (MIG) Biomarker Activity (AID 2283048).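 Also: MIG protein level measured by ELISA.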 The following applies: primary human coronary artery smooth muscle cells; actives raise or lower the signal.

Read-out in assay [10]: serum amyloid A (SAA), SAA1 (gene 6288)
In words: BSK_CASM3C_SAA: BioMAP Diversity Plus: CASM3C Assay for serum amyloid A (SAA) Biomarker Activity (AID 2283049).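 Also: SAA protein level quantified by ELISA.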 The following applies: primary human coronary artery smooth muscle cells; actives raise or lower the signal.

Several values for one entry are separate records, joined by “and”; a condition that tells them apart may be missing. Identical values can stand only once. Activity calls are given as the source filed them. The calls were made as follows: active = hit-call score of the fitted dose curve at least 0.9, where 1 is the maximum; inactive = score below 0.9.

For orientation: AC50 means the concentration at which the activity in the assay is half-maximal. Consider `CN(C)[C@@H]1C(=O)C(C(N)=O)=C(O)[C@@]2(O)C(=O)C3=C(O)c4c(O)cccc4[C@@](C)(O)[C@H]3[C@H](O)[C@@H]12`, for which the result in [1], in assay [2], in assay [3], in [4], in assay [5] and in assay [6] was inactive. In addition, the outcome in assay [7], in assay [9] and in [10] was inactive. Moreover, the AC50 in assay [8] was 28.7 µM (active) and 11 µM (active).
In the case of `O=C(O)c1cc(Oc2ccc(C(F)(F)F)cc2Cl)ccc1[N+](=O)[O-]`, the result in [1], in assay [2], in [3], in assay [4], in assay [5] and in assay [6] was inactive. Besides, the outcome in [7], in assay [8], in [9] and in assay [10] was inactive.
In the case of `CCCCN(CC)c1c([N+](=O)[O-])cc(C(F)(F)F)cc1[N+](=O)[O-]`, the result in assay [1], in assay [2], in assay [3], in assay [4], in [5] and in assay [6] was inactive. In addition, the result in [7], in assay [8], in assay [9] and in assay [10] was inactive.
Turning to `CCCSP(=O)(OCC)SCCC`, the result in assay [1], in assay [2], in assay [3], in assay [4], in assay [5] and in assay [6] was inactive. Further, the result in [7], in [8], in assay [9] and in assay [10] was inactive.
On to `Cc1nn(-c2cc(NS(C)(=O)=O)c(Cl)cc2Cl)c(=O)n1C(F)F`, for which the result in assay [1], in [2], in assay [3], in assay [4], in assay [5] and in assay [6] was inactive. The result in [7], in [8], in assay [9] and in assay [10] was inactive.
Turning to `CC(C1CC1)C(O)(Cn1cncn1)c1ccc(Cl)cc1` (stereo not given), the result in [1], in assay [2], in [3], in assay [4], in assay [5] and in [6] was inactive. The result in assay [7], in assay [8], in assay [9] and in assay [10] was inactive.
Regarding `CCCSP(=O)(OCC)Oc1ccc(Br)cc1Cl` (stereo not given), the concentration at half-maximal activity (AC50) in assay [1] was 23 µM (active); in assay [2] it was 13.4 µM (active); in assay [8], 32.1 µM (active). For the same molecule, the result in [3], in assay [4], in [5], in assay [6], in assay [7] and in assay [9] was inactive. Moreover, the outcome in assay [10] was inactive.
Consider `CCC(CC)Nc1c([N+](=O)[O-])cc(C)c(C)c1[N+](=O)[O-]`, for which the AC50 in [1] was 26.9 µM (active); in assay [8] it was 13.9 µM (active). For the same molecule, the result in assay [2], in [3], in assay [4], in assay [5], in assay [6] and in assay [7] was inactive. The outcome in assay [9] and in assay [10] was inactive.
With `CCOP(=S)(OCC)Oc1ccc2c(C)c(Cl)c(=O)oc2c1`, the result in assay [1], in assay [2], in assay [3], in assay [4], in assay [5] and in [6] was inactive. Further, the result in [7], in assay [9] and in [10] was inactive. Also, the concentration at half-maximal activity (AC50) in [8] is 20 µM (active).
Take `CCOP(=S)(OCC)SCCSCC`: the result in assay [1], in [2], in assay [3], in assay [4], in assay [5] and in assay [6] was inactive. Further, the outcome in [7], in [8], in assay [9] and in [10] was inactive.
Regarding `Nc1c(Cl)cc([N+](=O)[O-])cc1Cl`, the result in [1], in [2], in assay [3], in assay [4], in [5] and in [6] was inactive. The result in [7], in [8], in assay [9] and in assay [10] was inactive.
As to `C[Si](Cn1cncn1)(c1ccc(F)cc1)c1ccc(F)cc1`, the outcome in assay [1], in [2], in assay [3], in assay [4], in assay [5] and in assay [6] was inactive. In addition, the result in [7], in assay [8], in assay [9] and in assay [10] was inactive.
For the molecule `CC(Oc1cccc(Cl)c1)C(=O)O` (stereo not given), the result in [1], in [2], in assay [3], in [4], in [5] and in assay [6] was inactive. For the same molecule, the result in [7], in [8], in assay [9] and in assay [10] was inactive.
On to `Nc1nc(N)nc(NC2CC2)n1`, for which the result in assay [1], in [2], in assay [3], in [4], in assay [5] and in assay [6] was inactive. Moreover, the result in [7], in [8], in assay [9] and in [10] was inactive.
Regarding `CC[C@H](C)[C@H]1O[C@]2(C=C[C@@H]1C)C[C@@H]1C[C@@H](C/C=C(\C)[C@@H](O[C@H]3C[C@H](OC)[C@@H](O[C@H]4C[C@H](OC)[C@@H](NC)[C@H](C)O4)[C@H](C)O3)[C@@H](C)/C=C/C=C3\CO[C@@H]4[C@H](O)C(C)=C[C@@H](C(=O)O1)[C@]34O)O2`, the outcome in [1], in [2] and in [6] was inactive. Besides, the AC50 in assay [3] is 14.2 µM (active); in assay [4] it was 12.6 µM (active); in assay [5], 11.6 µM (active); in [7], 12.9 µM (active); in assay [8], 5.53 µM (active); in assay [9], 13.7 µM (active). Moreover, the AC50 in [10] is 9.71 µM (active).
Regarding `CC(C)=CC1C(C(=O)OCN2C(=O)C3=C(CCCC3)C2=O)C1(C)C` (stereo not given), the result in assay [1], in [2], in [3], in assay [4], in assay [5] and in assay [6] was inactive. Moreover, the result in [7], in assay [9] and in assay [10] was inactive. The AC50 in assay [8] was 20 µM (active).
On to `CCOC(=O)CC(SP(=O)(OC)OC)C(=O)OCC` (stereo not given), for which the outcome in [1], in [2], in assay [3], in [4], in assay [5] and in assay [6] was inactive. Further, the outcome in [7], in [8], in assay [9] and in assay [10] was inactive.
Turning to `COP(=O)(NC(C)=O)SC` (stereo not given), the outcome in assay [1], in assay [2], in assay [3], in [4], in [5] and in assay [6] was inactive. Also, the result in assay [7], in assay [8], in assay [9] and in assay [10] was inactive.
